# Test results published in PubChem BioAssay AID2315 (National Center for Advancing Translational Sciences (NCATS), 2010).
# Among all 290,000 compounds or so, about 27,000 (9.3%) were called active. Rule as the data show it: active = inhibition mostly above about 28% (no sharp cut-off); inactive = mostly below about 43%. The entries come from a sample that favours actives as a whole.
# Assay: A qHTS for Small Molecule Inhibitors of Shiga Toxin; also: 0% is about no effect
# Details: Vero cells, Shiga toxin protein synthesis inhibition reporter; at 38.7 µM, hits give high values
row,SMILES,inhibition
1,Cc1ccc(-c2csc(NNC(=O)c3ccccc3)n2)cc1,1.14% (inactive)
2,COc1cccc(-c2coc3cc4oc(=O)c(CC(=O)O)c(C)c4cc23)c1,5.32% (inactive)
3,Cc1cc(CO)nn1-c1ccc([N+](=O)[O-])cc1,12.4% (inactive)
4,CC(=O)C(C)n1cnc2scc(-c3ccc(C)cc3)c2c1=O (centres undefined),-5.64% (inactive)
5,O=C(O)CC/C(=C\c1cc2c(cc1Br)OCO2)c1nc2ccccc2s1,-7.28% (inactive)
6,O=C(Cc1cccs1)Nc1ccc([N+](=O)[O-])cc1,-6.19% (inactive)
7,Cn1cc(CCC(=O)NC2CC2)c2ccccc21,11.7% (inactive)
8,Nc1ccccc1SC(C[N+](=O)[O-])c1ccccc1 (centres undefined),77.6% (active)
9,CSCCC(Nc1nc2ccccc2s1)C(=O)O (centres undefined),-3.96% (inactive)
10,CC(=O)Nc1ccc(C(=O)CSc2nc3ccc(C)cc3[nH]2)cc1,23.5% (inactive)
11,O=C(Nc1nnc(C2CC2)s1)C1=NN(C2CCS(=O)(=O)C2)C(=O)CC1 (centres undefined),-18% (inactive)
12,COc1ccc(/C(N)=N/OC(=O)Cc2ccccc2)cc1,90% (active)
13,Cc1nc(-c2ccc(F)cc2)c(CC(=O)N2CCN(S(=O)(=O)c3ccc(F)cc3)CC2)s1,26.6% (inactive)
14,O=C(Cn1ccc2cc(S(=O)(=O)N3CCCC3)ccc21)NCc1ccccc1,-6.39% (inactive)
15,O=C(Nc1nnc(S(=O)(=O)N2CCCCCC2)s1)c1cccc(Br)c1,-2.66% (inactive)
16,CC(C)c1ccc(OCC(O)CN2CCN(c3ccccn3)CC2)cc1 (centres undefined),-24.5% (inactive)
17,CC(=O)Nc1ccc(S(=O)(=O)Nc2cc(C)cn(Cc3ccc(C)cc3)c2=O)cc1,20.8% (inactive)
18,CCCCc1nc2ccccc2c(=O)n1NC(=O)c1c(O)c2cccc3c2n(c1=O)CC3,28.4% (inactive)
19,COc1ccc(-c2noc(-c3ccc(C)cc3)n2)cc1,79% (active)
20,O=C(N/N=C/c1ccc2c(c1)OCO2)C(=O)N1CCCC1,76.5% (active)
21,COc1ccc(C2CC(c3cccs3)=NN2c2ccccc2)cc1 (centres undefined),83% (active)
22,CCOC(=O)c1c(-c2ccccc2)oc2cc(Br)c(O)cc12,-8.35% (inactive)
23,COc1cc(OC)c(C(=O)NC2CCCCCC2)cc1OC,-10.7% (inactive)
24,Cc1ccc2c(c1)C(c1ccccc1)N(C(=O)c1ccc(F)cc1)CC(=O)N2 (centres undefined),-4.25% (inactive)
25,COc1ccc(C(=O)NCc2nnc(SCC(=O)Nc3cccc(OC)c3)o2)cc1,-4.36% (inactive)

row,SMILES,inhibition
1,COc1ccc(-c2nnc3n2CCCCC3)cc1,5.25% (inactive)
2,O=C(CN1CCN(S(=O)(=O)c2ccc(Cl)s2)CC1)NCc1ccc(Cl)cc1,34.8% (active)
3,COc1ccccc1N1CCN(C(=O)c2cn(-c3ccccc3)nc2-c2cccnc2)CC1,39.2% (active)
4,Cc1ccc(CS(=O)Cc2ccc(C(=O)N3CCOCC3)o2)cc1 (centres undefined),-2.85% (inactive)
5,CCCCc1cc(=O)oc2c(C)c(OCC(=O)N3CCC(C(N)=O)CC3)ccc12,6.85% (inactive)
6,CC(NC(=O)c1cc(=O)[nH]c2ccccc12)c1ccc(F)cc1F (centres undefined),9.23% (inactive)
7,CCCC(=O)N1c2ccc(-c3csc(N)n3)cc2CC1C (centres undefined),71.3% (active)
8,CCC(=O)N1CCCc2ccccc21,14.2% (inactive)
9,CCN(CC)c1ccc(C(=O)N/N=C/c2ccc(N3CCOCC3)cc2)cc1,-11.2% (inactive)
10,Cc1ccc(NC(=O)Cn2nnc(C(=O)NCc3ccco3)c2N)c(C)c1,-2.94% (inactive)
11,CCOc1ccc(NC(=O)C/C(C)=N/NC(=O)Cc2cccs2)cc1,2.74% (inactive)
12,CCn1nccc1C(=O)Nc1ccc(Cl)c(Cl)c1,81% (active)
13,CS(=O)(=O)N1CCN(C(=O)Cc2ccccc2)CC1,8.45% (inactive)
14,Cc1ccccc1OCC(=O)Nc1nc(C)c(C(=O)N(C)C)s1,13.1% (inactive)
15,COCCCNC(=O)COc1cc(C)c(Cl)c(C)c1,-11.4% (inactive)
16,O=C(Oc1ccc(F)cc1)N1CCOCC1,-2.55% (inactive)
17,CC(CCc1ccccc1)NC(=O)c1cnc(Cl)c(Cl)c1 (centres undefined),3.47% (inactive)
18,CC(=O)Oc1ccccc1C(=O)Nc1ncc([N+](=O)[O-])s1,77.1% (active)
19,CCOc1ccc(CN2CCN(Cc3ccc4cc(F)ccc4n3)CC2CCO)cc1 (centres undefined),-9.76% (inactive)
20,Cc1cccc(NC(=S)NC23CN4CN(CN(C4)C2)C3)c1,-10.3% (inactive)
21,CCC1=Nc2cc(C(=O)NCCCN3CCOCC3)ccc2Sc2ccc(Br)cc21,-9.37% (inactive)
22,CCOC(=O)c1[nH]c2c(c1-c1ccccc1)C(=O)CC(c1ccc(Cl)cc1)C2 (centres undefined),-7.73% (inactive)
23,CCCCN(CCCC)CCCNC(=O)CN1C(=O)COc2ccc(S(=O)(=O)N3CCC(C)CC3)cc21,-6.42% (inactive)
24,Cc1cc(Cl)ccc1OCc1nc(-c2ccncc2)no1,129% (active)
